# In PubChem BioAssay (NCATS):
# Inconclusive results are not listed. A call without a number means that no potency is given here. Active and inactive are the calls of the source. Unless noted, calls come from the whole dose curve; as a rule, active = well fitted curve in the direction sought with a large enough effect; inconclusive = small, poorly fitted or top-dose-only effect, or another doubt; inactive = no such curve, though single readings can be large; an effect the other way counts as inactive or inconclusive.
# Legend:
# [1] = target: Calcium and integrin-binding protein 1 (Homo sapiens) (UniProt Q99828); experiment: Primary qHTS for Identification of Calcium Integrin Binding Protein 1 (CIB1) Competitor (AID 1508620); settings: CIB1-GST / FITC-alphaIIb peptide fluorescence polarization; series mostly up to 57.7 µM;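 note: GST tagged CIB1 binding a fluorescein labelled alphaIIb integrin peptide tracer; top concentration of the series differs between compounds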
# Summary of the method: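 Fluorescence polarization competition: CIB1-GST (1 uM final) preincubated with compound 15 min at room temperature, then FITC-labeled alphaIIb peptide (100 nM final) added for another 15 min. Polarization read at Ex 480/Em 540.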
# [2] = target: Calcium and integrin-binding protein 1 (Homo sapiens) (UniProt Q99828); experiment: Confirmatory qHTS for Identification of Calcium Integrin Binding Protein 1 (CIB1) Competitor (AID 1508617); settings: CIB1 binding competition assay, biochemical qHTS; series mostly up to 114 µM; note: nearly all actives have a fitted effect of over 65% in size
# Summary of the method: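 FP competition: CIB1-GST (1 uM final) in 5 mM HEPES pH 7.4, 125 mM NaCl, 5 mM CaCl2, 0.01% Tween20 preincubated 15 min RT with compounds (up to 114 uM), then FITC-alphaIIb peptide (100 nM), 15 min RT; Ex 480/Em 540.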
# [3] = Primary qHTS for small molecule stabilizers of the endoplasmic reticulum resident proteome: Secreted ER Calcium Modulated Protein (SERCaMP) assay (AID 1508630); settings: SH-SY5Y GLuc-SERCaMP (Gaussia luciferase released on ER calcium loss) secretion, thapsigargin, luminescence; series mostly up to 38.4 µM
# Summary of the method: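 GLuc-SERCaMP-expressing SH-SY5Y cells, pretreated 16 h with compound, are challenged with thapsigargin to empty ER calcium stores; after 4 h, coelenterazine is added directly to the medium and luminescence is imaged.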
# [4] = target: Cytochrome P450 2D6 (Homo sapiens) (UniProt P10635); experiment: Cytochrome P450 family 2 subfamily D member 6 (CYP2D6) small molecule antagonists: luciferase biochemical (cell-free) qHTS assay (AID 1645840; active = well fitted curve in the direction sought with a large enough effect in the repeat runs; an effect the other way counts as inactive or inconclusive; note: potency is the fitted concentration of half-maximal effect; nearly all actives have a fitted effect of over 55% in size); settings: P450-Glo CYP2D6 enzyme, luciferin luminescence, 1 h; series mostly up to 57.4 µM
# Summary of the method: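 P450-Glo luminescent screen: recombinant CYP2D6 enzyme–proluciferin substrate mix preincubated with compound 10 min at room temperature, then NADPH regeneration added for 1 h at room temperature. Detection reagent added for 20 min; luciferin light read as relative luminescence units.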
# [5] = target: Cytochrome P450 2C9 (Homo sapiens) (UniProt P11712); experiment: Cytochrome P450 family 2 subfamily C member 9 (CYP2C9) small molecule antagonists: luciferase biochemical (cell-free) qHTS assay (AID 1645842; active = well fitted curve in the direction sought with a large enough effect in the repeat runs; an effect the other way counts as inactive or inconclusive; note: potency is the fitted concentration of half-maximal effect; nearly all actives have a fitted effect of over 55% in size); settings: P450-Glo CYP2C9 enzyme assay, luciferin luminescence; series mostly up to 57.4 µM
# Summary of the method: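 Luminescence, after 20 min with luciferin detection reagent, reflected CYP2C9 turnover during a 1 h NADPH-driven reaction at 37C. Enzyme-substrate mix contained 0.4% bovine serum albumin and was preincubated with compound 10 min at room temperature.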
# [6] = qHTS to identify inhibitors of the type 1 interferon - major histocompatibility complex class I in skeletal muscle: primary screen against the NCATS Mechanism Interrogation Plate v5.0 (MIPE) Libary (AID 1347411); settings: iHSKM cells + IFN-b, HiBiT-tagged MHC-I luminescence, 24 h; series mostly up to 45.8 µM; note: nearly all actives have a fitted effect of over 65% in size; note: potency is the fitted concentration of half-maximal effect
# Summary of the method: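 Luminescence from HiBiT-tagged endogenous HLA-B*08:01 served as the MHC class I read-out. CRISPR-engineered C25cl48 human myoblasts received 4.0 ng/ml IFN-beta plus compound for 24 hrs, with an 11-point, 1:3 series topping at 46 uM final.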
# Chain of Calcium and integrin-binding protein 1 (Homo sapiens) (Q99828 whole entry, looked up): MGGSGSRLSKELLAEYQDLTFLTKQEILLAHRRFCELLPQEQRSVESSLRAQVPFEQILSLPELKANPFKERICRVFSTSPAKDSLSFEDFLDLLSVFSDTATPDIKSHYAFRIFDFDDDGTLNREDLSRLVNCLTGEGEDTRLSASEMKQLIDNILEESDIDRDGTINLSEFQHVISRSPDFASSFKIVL
# Chain of Cytochrome P450 2C9 (Homo sapiens) (P11712 whole entry, looked up): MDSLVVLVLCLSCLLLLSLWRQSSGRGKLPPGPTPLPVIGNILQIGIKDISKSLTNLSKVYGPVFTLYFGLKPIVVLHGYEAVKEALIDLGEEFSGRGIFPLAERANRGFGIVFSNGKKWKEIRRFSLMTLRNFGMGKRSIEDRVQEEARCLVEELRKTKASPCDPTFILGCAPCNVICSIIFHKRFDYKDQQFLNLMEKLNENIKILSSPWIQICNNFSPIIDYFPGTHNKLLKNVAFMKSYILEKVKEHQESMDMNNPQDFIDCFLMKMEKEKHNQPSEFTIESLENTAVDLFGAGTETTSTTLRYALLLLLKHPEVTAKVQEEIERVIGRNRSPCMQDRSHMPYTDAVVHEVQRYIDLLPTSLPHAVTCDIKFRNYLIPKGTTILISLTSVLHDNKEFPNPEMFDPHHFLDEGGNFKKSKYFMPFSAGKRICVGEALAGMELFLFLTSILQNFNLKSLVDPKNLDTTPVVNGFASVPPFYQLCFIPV
# Chain of Cytochrome P450 2D6 (Homo sapiens) (P10635 whole entry, looked up): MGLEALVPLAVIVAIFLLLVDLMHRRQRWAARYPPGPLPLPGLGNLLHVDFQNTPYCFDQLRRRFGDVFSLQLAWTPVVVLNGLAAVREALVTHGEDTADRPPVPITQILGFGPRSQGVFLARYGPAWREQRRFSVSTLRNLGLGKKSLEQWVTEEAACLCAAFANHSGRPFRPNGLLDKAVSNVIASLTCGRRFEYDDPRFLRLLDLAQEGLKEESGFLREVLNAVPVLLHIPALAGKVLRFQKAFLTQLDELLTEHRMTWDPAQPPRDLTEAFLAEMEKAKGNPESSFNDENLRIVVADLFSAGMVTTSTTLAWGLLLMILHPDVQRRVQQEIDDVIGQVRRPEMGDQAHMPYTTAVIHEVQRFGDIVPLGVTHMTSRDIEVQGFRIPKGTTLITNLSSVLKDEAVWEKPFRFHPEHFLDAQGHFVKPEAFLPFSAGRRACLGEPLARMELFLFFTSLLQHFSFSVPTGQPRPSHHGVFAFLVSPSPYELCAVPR
smiles,measurement,setting,value
CC(C)(O)Cn1c(NC(=O)c2ccc(-c3cn[nH]c3)s2)nc2cc(CN3CCOCC3)ccc21,Potency,[1],inactive
CN(N=O)C(=O)N[C@H]1C(O)OC(CO)[C@@H](O)[C@H]1O (some centres not stated),Potency,[1],inactive
Cn1cc(C2=C(c3c4n(c5ccccc35)CCC(CN)C4)C(=O)NC2=O)c2ccccc21 (configuration not stated),Potency,[1],inactive
CC(C)(C)[N+]([O-])=Cc1ccc(S(=O)(=O)O)cc1S(=O)(=O)O,Potency,[1],inactive
C[C@@H](NCc1cc2ccccc2[nH]1)c1cccc2ccccc12,Potency,[2],inactive
same,outcome,[3],inactive
same,Potency,[4],0.0952 µM (active)
same,Potency,[5],10.7 µM (active)
CCc1ccc(C(=O)Nc2cc(CN3CCN(C)CC3)cc(C(F)(F)F)c2)cc1C#Cc1cnc2ccnn2c1,Potency,[1],inactive
Cc1cncc2cccc(S(=O)(=O)N3CCCN(C(=O)CN)C[C@@H]3C)c12,Potency,[6],inactive
same,Potency,[1],inactive
same,Potency,[5],19 µM (active)
COc1cccc2c1C(=O)c1c(O)c3c(c(O)c1C2=O)C[C@@](O)(C(=O)CO)C[C@@H]3O[C@H]1C[C@H](N)[C@@H](O)[C@H](C)O1,Potency,[6],0.829 µM (active)
same,outcome,[3],inactive
Nc1cccc2c1C(=O)N(C1CCC(=O)NC1=O)C2=O (configuration not stated),Potency,[6],inactive
same,outcome,[3],inactive
CNC(=O)c1cccc(-c2ccc3c(N4CCOC[C@H]4C)nc(N4CCOC[C@H]4C)nc3n2)c1,Potency,[1],inactive
N#CC(=Cc1ccc(O)c(O)c1)C(=O)NCc1ccccc1,Potency,[1],inactive
CC(=O)ON=C1C(c2c(O)[nH]c3cc(Br)ccc23)=Nc2ccccc21,Potency,[1],inactive
NC(=O)c1ncn([C@@H]2O[C@H](CO)[C@@H](O)[C@@H]2O)c1O,Potency,[2],inactive
same,Potency,[1],inactive
same,outcome,[3],inactive
